Data: PubChem BioAssay AID588849 (Broad Institute, 2011)
Results with a measured potency or affinity are listed apart. The source made the active and inactive calls. No rule for the calls is given here.

Target: CAAX prenyl protease 2 (Homo sapiens) (UniProt Q9Y256)
Assay: inhibition of Ras-converting CAAX protease Rce1 – biochemical, yeast membranes, quenched-peptide fluorescence, cherry-pick, dose response (AID 588849)
Details: yeast membrane fractions expressing human Rce1, quenched-peptide fluorescence, 4 h; series mostly up to 10 µM

CAAX prenyl protease 2 (Homo sapiens), sequence (Q9Y256 whole entry, looked up): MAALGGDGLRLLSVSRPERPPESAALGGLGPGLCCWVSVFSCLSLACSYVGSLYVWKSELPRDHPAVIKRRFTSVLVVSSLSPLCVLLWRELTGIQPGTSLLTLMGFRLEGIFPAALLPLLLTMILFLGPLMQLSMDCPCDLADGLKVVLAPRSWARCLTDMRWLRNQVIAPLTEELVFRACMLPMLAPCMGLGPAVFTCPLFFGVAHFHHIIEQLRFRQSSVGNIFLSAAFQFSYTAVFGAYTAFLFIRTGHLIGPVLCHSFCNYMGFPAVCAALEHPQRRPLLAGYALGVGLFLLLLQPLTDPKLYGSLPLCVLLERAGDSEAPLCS

outcome, inactive:
COC(C[C@@H](O)C[C@H](O)[C@H](C)OCc1ccccc1)OC
COc1cccc2sc3ccc(C#CC4(O)CCCCC4)cc3c(=O)c12
CCCCCCCCNC(C)C(O)c1ccc(SC(C)C)cc1 (stereo not drawn)
Cc1ccc(S(=O)(=O)CC(=O)N2CCN(c3ccccc3F)CC2)cc1
Cc1ccc(NS(=O)(=O)c2ccc(NC(=O)N3CCCCC3)cc2)cc1
N=c1c2c(ncn1Cc1ccco1)Oc1ccc3ccccc3c1C2c1ccccc1 (stereo not drawn)
COc1ccc(CSc2ccc(-c3nc4ccccn4c3NCc3ccccc3)cc2OC)cc1
CCN(CC)Cc1c(O)ccc2c(=O)c(-c3ccccc3OC)coc12
COc1ccccc1CC(=O)Nc1ccc2c(C)cc(=O)oc2c1
O=C(CCNC(=O)N1CC(=O)Nc2ccccc21)NCCc1cccc(F)c1
O=C(CSc1nc2ccccc2s1)N1N=C(c2cccs2)CC1c1ccc(F)cc1 (stereo not drawn)
N=c1c(C(=O)NCc2ccc(F)cc2)cc2c(=O)n3ccccc3nc2n1Cc1cccnc1
CCN(CC)CCN(C(=O)c1ccc2ccccc2c1)c1nc2cc3c(cc2s1)OCO3
CCOC(=O)c1cc2c(=O)n3cccc(C)c3nc2n(CC(C)C)c1=NC(=O)c1ccco1
Cc1cc(C)c2nc(N(CCCN(C)C)C(=O)c3ccc4c(c3)CCCC4)sc2c1
COC(C[C@H](O)C[C@H](O)[C@@H](C)OCc1ccccc1)OC
O=C(c1cnc(Cl)c(Cl)c1)N1CCC(Cc2ccccc2)CC1
COc1ccc(N2CCN(C(=O)c3cc(-c4cccs4)nc4ccccc34)CC2)cc1
C#CCNC(=O)C1=C[C@@H](C2CCCCC2)C[C@@H](OCc2ccc(CO)cc2)O1
COc1cccc(/C=N/NC(=O)c2nnn(-c3nonc3N)c2C(C)C)c1OCc1ccc(F)cc1
Cn1c(CN2CCOCC2)c(C#N)c2ccccc21
Cc1ccc(NC(=O)CCc2ccc(S(=O)(=O)NC3CCCCC3)cc2)cc1
COC(=O)c1cnn2c3c(c(C)nc12)CCCC3
O=C(COc1ccc2ccc(=O)oc2c1)NCCc1c[nH]c2ccc(F)cc12
COc1cc2c(cc1OC)C(C)N(C(=O)CCNC(=O)c1ccccc1)CC2 (stereo not drawn)
COc1cccc(-c2csc(N3CCN(C(=O)NC45CC6CC(CC(C6)C4)C5)CC3)n2)c1
CCN(CC)CCCNC(=O)CCc1c(C)n(CC)c2cc(-c3ccccc3OC)nn2c1=O
CC1=C(C(=O)OCc2ccccc2)C(c2ccc(-c3ccccc3)cc2)NC(=O)N1CCCC(=O)O (stereo not drawn)
S=c1[nH]nc(-c2ccccc2)o1
CCOc1ccc(-n2c(SCc3ccc([N+](=O)[O-])cc3)nnc2-c2ccc(OC)cc2)cc1
OC1CCN(C(c2ccc3ncccc3c2)c2nnnn2C2CCCCC2)CC1 (stereo not drawn)
COc1ccc(OC)c(Cc2nnc(CCC(=O)N3CCN(C4CCCC4)CC3)o2)c1
CN1CCN(C(=O)c2ccc(-c3cccs3)s2)CC1
Cc1ccc(C(=O)c2c3ccccc3[n+]([O-])n2CCO)cc1
CC(=O)Nc1ccc(Cl)cc1C1COC(=O)C1=N (stereo not drawn)
CCOC(=O)[C@@H]1[C@H]2COc3ccc(Br)cc3[C@@H]2N2C(=O)N(c3cccc(Cl)c3)C(=O)[C@]12C
CCCCNC(=S)NNC(=O)CCn1cc(C)cn1
CC(C)[C@H](NC(=O)OCc1ccccc1)C(=O)OCC(=O)Nc1c(F)cccc1F
